According to PubChem BioAssay:

Experiment: small-molecule binders of probe aLefty1, primary screen, biochemical, small-molecule microarray, 635/667 nm fluorescence (AID 1153);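 also: score merges spot fluorescence with signal-to-noise ratio from the scanned slide images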
Details: higher = more signal
In the case of `C#CCCCON=C1C[C@@H](O)[C@@H](O)[C@@H]2[C@@H]3C(=O)N(Cc4ccccc4)C(=O)[C@@H]3CC[C@@H]12`, the composite z-score is reported as -0.0479. With `CCCNC(=O)OC[C@H]1O[C@H](CCON=C(C)CCC(=O)OC[C@H]2O[C@H](c3ccccc3)C=C[C@@H]2Oc2ccc(OC)cc2)C=C[C@@H]1Oc1ccc(OC)cc1` the composite z-score was -0.0477. With `CO[C@H]1COC(=O)[C@@H](C)COC(=O)[C@H](C)NC(=O)CC=C[C@H]1C` the composite z-score was -0.0186. `C[C@@H](c1ccccc1)N1C(=O)[C@H]2[C@H]3[C@H](O)[C@H](O)CC(=O)[C@H]3CC[C@H]2C1=O` gave a composite z-score of -0.196. In the case of `CO[C@H]1COC(=O)CC=C[C@@H](C)[C@H](NS(=O)(=O)c2ccc(C)cc2)COC(=O)CCC[C@@H]1C`, the composite z-score is reported as -0.062. `CO[C@@H]1COC(=O)[C@H](CCSC)NC(=O)CC=C[C@@H](C)COC(=O)[C@H](C)NC(=O)CC=C[C@H]1C` gave a composite z-score of -0.231. In the case of `CCC(=O)[C@@]1(O)C(=O)N2C(=C3C(=O)OCC[C@@H]31)N(Cc1ccccc1)C(C)=C(C(=O)OC)[C@H]2c1ccccc1`, the composite z-score is reported as -0.103. `CCOC(=O)[C@H](CC(C)C)NC(=O)CCC1CC(OC(=O)NCCc2ccc(F)cc2)CC2(CCCC(COC(=O)NCCOc3ccccc3)O2)O1` (stereo partly specified) gave a composite z-score of -0.263. In the case of `CCCNC(=O)OC[C@H]1O[C@H](CCON=C(C)CCN2CCCc3nc(C)c(C)cc32)C=C[C@@H]1Oc1ccc(OC)cc1`, the composite z-score is reported as -0.0061. In the case of `O=C1CCCC=C1C(O)CCOC(c1ccccc1)(c1ccccc1)c1ccccc1` (stereo unspecified), the composite z-score is reported as -0.0969. `CCCNC(=O)OC[C@H]1O[C@H](CCON=Cc2ccc(C(=O)N3[C@H](c4ccc(C)cc4)[C@@H](C)CC[C@H]3C(=O)OC)cc2)C=C[C@@H]1Oc1ccc(OC)cc1` showed a composite z-score of -0.16.
